The list is not random: actives were taken first. Their share in the collection is about 1.2%.
MEP2 TOR yeast: modulators of TOR pathway MEP2-GFP in S. cerevisiae; 330,000 compounds, 0.51% hits; GFP response vs DMSO, % at 10 µM; S. cerevisiae MEP2-GFP strain, flow cytometry GFP, 3 h; 100% = DMSO control level;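 active means GFP response versus DMSO above a set limit, roughly screen mean plus 3 SD, cut at about 180% in these data; inconclusive means fewer than 70 cells counted for a yeast strain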;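 further: median GFP fluorescence of the barcode-gated MEP2-GFP cells per well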
LAP4-GFP MLPCN: modulators of TOR pathway LAP4-GFP in S. cerevisiae; S. cerevisiae LAP4-GFP multiplex, flow cytometry GFP, 3 h; median GFP as percent of DMSO wells; GFP response vs DMSO, % at 10 µM; 320,000 compounds, 0.34% hits;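 active means GFP response vs DMSO above a set limit, about the screen mean plus 3 SD, cut at about 150% in these data; inconclusive means under 70 cell events counted for the yeast strain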
CIT2 TOR yeast: alters CIT2-GFP fluorescence in TOR pathway yeast screen; S. cerevisiae CIT2-GFP strain, flow cytometry, 3 h; 100 means same as DMSO wells; GFP response vs DMSO, % at 10 µM; 320,000 compounds, 0.065% hits;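 active means GFP response relative to DMSO above a set limit, near the screen mean plus 3 SD, cut at about 150% in these data; inconclusive means Fewer than 70 cells measured for a yeast strain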;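 further: ratio of well median GFP fluorescence to mean of DMSO wells on the plate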
DSG3 Ab inh: blocks pemphigus antibody binding to human desmoglein-3; P32926; DSG3-coupled beads, scFv-anti-DSG3-GFP binding, flow cytometry; stronger effect = lower value; binding (percent of control), % at 10 µM; 310,000 compounds, 0.48% hits;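 active means binding more than 3 SD below its plate's average and above zero; inconclusive means below that plate limit but binding exactly zero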
RPL19A-GFP yeast: modulators of TOR pathway RPL19A-GFP in S. cerevisiae; S. cerevisiae RPL19A-GFP strain, flow cytometry, 3 h; stronger effect = lower value; percent response vs DMSO, % at 10 µM; 330,000 compounds, 0.3% hits; AID 2025;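 active means percent response vs DMSO below 50%; inconclusive means fewer than 70 events counted for the yeast strain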;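 further: median channel GFP fluorescence of the barcoded RPL19A-GFP strain; ratio of sample median GFP to plate DMSO average so 100% = DMSO; lower means less RPL19A-GFP as with rapamycin TOR inhibition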
AGP1 TOR yeast: alters AGP1-GFP fluorescence in TOR pathway yeast screen. S. cerevisiae AGP1-GFP multiplex flow cytometry, 3 h; GFP as percent of DMSO wells. GFP response vs DMSO, % at 10 µM. 320,000 compounds, 0.02% hits. AID 2066;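 active means GFP response relative to DMSO above a set limit, near screen average plus 3 SD, cut at about 150% in these data; inconclusive means fewer than 70 cells counted for the yeast strain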;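 further: median GFP channel fluorescence of the gated AGP1 strain per well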
* marks the source's active call; other numbers are inactive results; ? = inconclusive; nt = no result given; [ ] = another dose, or the depositor's remark.

SMILES	MEP2 TOR yeast	LAP4-GFP MLPCN	CIT2 TOR yeast	DSG3 Ab inh	RPL19A-GFP yeast	AGP1 TOR yeast
COc1ccc(/C=C\C(=O)O[C@@H]2C(O)C(O[C@@H]3OC(C)[C@H](O[C@@H]4OCC(O[C@H]5O[C@H](CO)[C@@H](O)C(O)C5O)C(O)C4O)C(O)C3O)[C@H](OC(=O)[C@]34CCC(C)(C)C[C@@H]3C3=CCC5[C@@]6(C)CC(O)C(O[C@@H]7OC(CO)C(O)[C@H](O)[C@H]7O)[C@@](C)(C(=O)O)C6CC[C@@]5(C)[C@]3(CO)CC4)O[C@H]2C)cc1 (some centres not stated)	89.2	87.7	86.0	103.4	94.7	86.2
CCCN1CCC(=NNc2ccc(C(=O)O)cc2)CC1	99.9	104.7	96.0	98.2	98.4	99.3
CCc1ccc(-c2nc(CSCC(=O)N3CCN(c4ccccn4)CC3)c(C)o2)cc1	177.3*[may fluoresce violet]	98.5	?	nt	44.6*[may fluoresce violet]	19.2
Cc1cc(=O)oc2cc(OCc3ccc(C(=O)OCC(=O)NC4CCS(=O)(=O)C4)cc3)ccc12 (configuration not stated)	101.6	104.5	103.1	70.2*	99.2	104.6
O=C(CNC(=O)c1ccccc1)NCCCSc1ccccc1	106.5	93.9	109.2	132.1	103.2	103.3
C#CCN(C[C@H]1[C@H](OC(=O)NC2CC2)[C@H](OC(=O)NC2CC2)C[C@H]2C(=O)N(c3ccccc3)C(=O)[C@@H]12)S(=O)(=O)c1ccc(C)cc1	nt	nt	nt	99.2	nt	nt
O=C1c2ccccc2C(=O)N1CCCOCc1c[nH]c(=O)[nH]c1=O	102.3	100.3	111.8	94.8	105.4	109.4
Cc1[nH]c(C)c(S(=O)(=O)NCc2ccc(F)cc2)c1C(=O)N1CCCC1	437.7*[may fluoresce violet]	120.3	?	nt	47.1*[may fluoresce violet]	?
CC1CN(C(=O)COC(=O)c2ccc(O)cc2)CC(C)O1 (configuration not stated)	?	63.1	?	?	22.7*[may fluoresce violet]	?
Nc1ccc2oc(=O)c3ccccc3c2c1	230.9*[may fluoresce violet]	71.3	?	128.0	33.5*[may fluoresce violet]	?
Cc1ccc(OCCC(=O)OCC(=O)NC2CCCC(C)C2C)cc1 (configuration not stated)	93.2	98.8	102.0	nt	98.1	97.2
O=C(Nc1ccc(CN2CCOCC2)cc1)c1ccccc1F	172.0	105.5	?	95.2	40.8*[may fluoresce violet]	25.8
S=C(Nc1ccc(Cl)cc1)Nc1ccc2cn[nH]c2c1	85.4	169.2*	64.7	99.9	95.1	74.1
COc1ccc([C@@H]2CC=C(C(=O)O)[C@H](c3cccc(Cl)c3)N2S(=O)(=O)c2ccccc2C)cc1	85.5	125.7	110.3	108.6	96.8	83.4
CCCN1CCN(C(=O)Cn2ncc3c([nH]c4ccc(C)cc43)c2=O)CC1	186.4*[may fluoresce violet]	99.1	?	101.8	64.9	19.1
CCCCCCc1nc(C(N)=O)c2[nH]c(=O)n(-c3ccccc3F)c2n1	111.2	103.5	99.5	62.4*	97.5	98.3
O=C(NNC(=O)C1CCCCC1)C(=O)NC1CCCCC1	176.9*	154.9*	125.7	99.0	105.5	106.8
CC(Oc1ccc(Cl)cc1)C(=O)Nc1ccc(S(=O)(=O)N2CCOCC2)cc1 (configuration not stated)	275.4*[may fluoresce violet]	93.2	?	?	58.4	25.8
CCCc1cc(NCCN(C)C)n2c(nc3ccccc32)c1C#N	99.4	92.2	90.7	115.8	97.6	98.6
COc1cccc(C(=O)NCc2ccc3c(c2)cc(C)n3C)c1	102.9	105.5	98.8	82.2*	102.2	103.5
O=C(NCC1CCCO1)c1nn2c(C(F)(F)F)cc(-c3cc(Br)cs3)nc2c1Br (configuration not stated)	231.2*[may fluoresce violet]	66.9	?	91.0	43.9*[may fluoresce violet]	?
CCOc1ccc(N(CC(=O)N/N=C/c2ccccn2)S(=O)(=O)c2ccc(Cl)cc2)cc1	96.2	67.1	91.5	104.8	102.6	86.1
COc1ccccc1CNC(=O)CN(C)S(=O)(=O)c1ccc(Br)s1	?	?	?	109.7	21.3*[may fluoresce violet]	?
COc1ccc(-c2ccc(NC(=O)c3ccco3)cc2)nn1	95.4	116.5	73.1	98.7	96.7	96.7
CCC(=O)Nc1nnc(SCC(=O)Nc2ccc(F)cc2)s1	101.1	101.9	99.8	109.8	99.3	99.8
SMILES	MEP2 TOR yeast	LAP4-GFP MLPCN	CIT2 TOR yeast	DSG3 Ab inh	RPL19A-GFP yeast	AGP1 TOR yeast
COc1ccc(Cl)cc1NC(=O)Cn1c(C)csc1=O	100.3	99.3	101.7	102.9	95.7	100.0
CCOC(=O)C1=C(Cc2ccc(OC)cc2)C(=O)c2ccccc2C1=O	nt	nt	nt	99.2	nt	nt
CCCCCCc1nc(C(N)=O)c2[nH]c(=O)n(-c3ccc(OCC)cc3)c2n1	104.0	120.3	104.0	99.2	96.1	96.6
Cc1ccc(-c2nn3c(C)nnc3s2)cc1NC(=O)C(C)C	99.8	102.1	97.7	81.8*	97.2	100.1
COc1ccccc1CNS(=O)(=O)c1ccc(Br)s1	102.2	82.1	100.3	99.2	103.4	102.3
O=C(Nc1ccc(C(F)(F)F)cc1-c1ccccc1)c1ccccc1	103.2	89.4	91.7	65.4*	96.5	91.7
CN(C)CCNc1nc2c(c(=O)[nH]c(=O)n2C)n1CCOc1ccccc1	98.9	111.9	107.3	81.0*	96.0	111.3
O=[N+]([O-])c1ccc(Cl)cc1C=NNc1ccccn1	nt	nt	nt	96.3	nt	nt
COc1ccc(CCC(=O)NCCOc2ccccc2Cl)cc1	185.5*[may fluoresce violet]	70.0	?	108.7	27.9*[may fluoresce violet]	?
O=C(COn1nnc2ccc(Cl)cc21)Nc1ccc(F)cc1	91.4	86.9	100.7	106.4	96.1	94.0
O=c1cc2oc3cc(O)c(O)cc3c(-c3ccccc3O)c-2cc1O	nt	nt	nt	74.3*	nt	nt
COc1ccc(C(=O)NCc2ccc3c(c2)cc(C)n3C)cc1OC	100.8	90.5	103.4	108.5	97.5	99.4
CCC(=O)N(CC)c1nc(-c2ccc(OC)cc2)cs1	102.3	95.4	98.8	73.5*	99.9	93.1
Cc1cccc(N2C(=O)C3C4C=CC(C4)C3C2=O)c1 (configuration not stated)	237.6*[may fluoresce violet]	92.8	?	100.3	48.0*[may fluoresce violet]	?
C#CCOCCOCCOCCNc1nc(N2CCN(C(=O)CCCCCCCCCCNC(=O)[C@H](CCCCN)n3cc(C[C@@H](C)CC)nn3)CC2)nc(N2CCN(C(=O)CCCCCCCCCCNC(=O)[C@@H]([C@H](C)O)n3cc(C)nn3)CC2)n1	101.0	148.6	93.6	127.5	74.5	98.0
CCc1ccccc1NC(=O)C(C#N)Cc1cccnc1 (configuration not stated)	208.7*[may fluoresce violet]	93.0	?	99.8	60.6	?
CCCc1cc(NCC2CCCO2)n2c(nc3ccccc32)c1C#N (configuration not stated)	537.3*[may fluoresce violet]	124.6	?	nt	30.1*[may fluoresce violet]	nt
C=CCNC(=S)N/N=C(\C)c1cccc(OC)c1	216.8*	123.1	100.1	88.2	106.4	94.1
COC(=O)C1=C(C)NC(C)=C(C(=O)OC)C1c1ccc(-c2cccc([N+](=O)[O-])c2)o1	203.3*[may fluoresce violet]	83.4	?	106.8	45.6*[may fluoresce violet]	18.7
O=C(N/N=C/c1cc(O)ccc1[N+](=O)[O-])c1ccc2c(c1)OCCO2	97.0	104.9	93.8	93.2	95.6	98.8

Bioassay records: PubChem, NMMLSC
